From the supplement of paper PMC11732987, “Enantioselective OTUD7B fragment discovery through chemoproteomics screening and high-throughput optimisation” (Communications Chemistry, 2025)

Columns and labels:
Assay in all cases: log2 ratio of Biotin-Ahx-Ub-VS probe labelling (fragment/DMSO); higher = less target engagement (more negative = stronger competition), active = hit call of the paper (q ≤ 0.05, log2 ratio ≤ -1)
Conditions in all cases: compound concentration: 200 uM; treatment time: 3 h
USP42 = target: T1, USP42 (UniProt Q9H9J4)
T1 sequence (whole entry): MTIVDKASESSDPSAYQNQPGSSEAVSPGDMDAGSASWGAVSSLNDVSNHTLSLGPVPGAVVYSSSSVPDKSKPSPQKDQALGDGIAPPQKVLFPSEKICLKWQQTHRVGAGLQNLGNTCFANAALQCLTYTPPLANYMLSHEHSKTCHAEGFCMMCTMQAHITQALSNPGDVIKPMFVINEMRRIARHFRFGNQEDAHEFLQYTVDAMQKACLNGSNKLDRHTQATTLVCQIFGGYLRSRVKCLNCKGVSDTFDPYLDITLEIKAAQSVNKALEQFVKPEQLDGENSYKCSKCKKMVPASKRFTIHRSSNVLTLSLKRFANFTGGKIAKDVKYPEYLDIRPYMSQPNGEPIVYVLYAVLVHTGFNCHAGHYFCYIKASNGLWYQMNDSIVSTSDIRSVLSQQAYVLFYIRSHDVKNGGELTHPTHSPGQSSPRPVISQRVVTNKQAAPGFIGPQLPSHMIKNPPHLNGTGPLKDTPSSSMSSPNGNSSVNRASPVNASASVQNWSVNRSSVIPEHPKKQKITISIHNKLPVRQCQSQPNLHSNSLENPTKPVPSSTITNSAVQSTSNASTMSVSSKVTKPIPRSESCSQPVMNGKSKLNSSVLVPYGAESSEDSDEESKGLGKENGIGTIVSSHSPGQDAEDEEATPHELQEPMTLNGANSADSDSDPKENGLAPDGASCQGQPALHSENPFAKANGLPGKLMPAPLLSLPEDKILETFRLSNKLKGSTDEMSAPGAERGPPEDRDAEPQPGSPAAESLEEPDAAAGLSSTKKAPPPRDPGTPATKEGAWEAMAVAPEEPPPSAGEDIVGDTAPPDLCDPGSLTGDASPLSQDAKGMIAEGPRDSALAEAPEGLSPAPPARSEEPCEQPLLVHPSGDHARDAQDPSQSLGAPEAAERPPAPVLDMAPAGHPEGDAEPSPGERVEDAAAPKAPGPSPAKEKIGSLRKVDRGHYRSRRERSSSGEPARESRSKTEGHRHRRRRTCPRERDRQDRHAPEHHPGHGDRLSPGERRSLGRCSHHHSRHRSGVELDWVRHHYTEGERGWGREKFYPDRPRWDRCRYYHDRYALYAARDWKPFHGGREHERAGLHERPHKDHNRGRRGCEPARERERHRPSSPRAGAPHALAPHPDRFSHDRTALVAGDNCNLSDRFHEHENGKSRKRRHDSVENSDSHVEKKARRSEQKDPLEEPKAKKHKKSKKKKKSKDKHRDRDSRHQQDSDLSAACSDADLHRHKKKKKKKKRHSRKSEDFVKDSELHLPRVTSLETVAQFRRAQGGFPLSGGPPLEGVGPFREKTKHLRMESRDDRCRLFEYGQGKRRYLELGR
Outline: (§1)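 HEK293T lysate, 495 µg per sample in Tris/CHAPS/IGEPAL buffer with protease inhibitors, was treated in triplicate with fragment at 200 µM or vehicle for 3 h and then with Biotin-Ahx-Ub-VS at 0.5 µM final for 1 h. Labelled DUBs were NeutrAvidin-enriched, digested with LysC and trypsin, and run by diaPASEF LC-MS/MS. Spectronaut label-free quantities were global-median-normalised, and values are average log2 fragment/vehicle ratios by unpaired t-test on proteins with ≥2 unique peptides.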

USP46 = USP46 (UniProt P62068)
Outline: as §1

USP47 = target: T2, USP47 (UniProt Q96K76)
T2 sequence (whole entry): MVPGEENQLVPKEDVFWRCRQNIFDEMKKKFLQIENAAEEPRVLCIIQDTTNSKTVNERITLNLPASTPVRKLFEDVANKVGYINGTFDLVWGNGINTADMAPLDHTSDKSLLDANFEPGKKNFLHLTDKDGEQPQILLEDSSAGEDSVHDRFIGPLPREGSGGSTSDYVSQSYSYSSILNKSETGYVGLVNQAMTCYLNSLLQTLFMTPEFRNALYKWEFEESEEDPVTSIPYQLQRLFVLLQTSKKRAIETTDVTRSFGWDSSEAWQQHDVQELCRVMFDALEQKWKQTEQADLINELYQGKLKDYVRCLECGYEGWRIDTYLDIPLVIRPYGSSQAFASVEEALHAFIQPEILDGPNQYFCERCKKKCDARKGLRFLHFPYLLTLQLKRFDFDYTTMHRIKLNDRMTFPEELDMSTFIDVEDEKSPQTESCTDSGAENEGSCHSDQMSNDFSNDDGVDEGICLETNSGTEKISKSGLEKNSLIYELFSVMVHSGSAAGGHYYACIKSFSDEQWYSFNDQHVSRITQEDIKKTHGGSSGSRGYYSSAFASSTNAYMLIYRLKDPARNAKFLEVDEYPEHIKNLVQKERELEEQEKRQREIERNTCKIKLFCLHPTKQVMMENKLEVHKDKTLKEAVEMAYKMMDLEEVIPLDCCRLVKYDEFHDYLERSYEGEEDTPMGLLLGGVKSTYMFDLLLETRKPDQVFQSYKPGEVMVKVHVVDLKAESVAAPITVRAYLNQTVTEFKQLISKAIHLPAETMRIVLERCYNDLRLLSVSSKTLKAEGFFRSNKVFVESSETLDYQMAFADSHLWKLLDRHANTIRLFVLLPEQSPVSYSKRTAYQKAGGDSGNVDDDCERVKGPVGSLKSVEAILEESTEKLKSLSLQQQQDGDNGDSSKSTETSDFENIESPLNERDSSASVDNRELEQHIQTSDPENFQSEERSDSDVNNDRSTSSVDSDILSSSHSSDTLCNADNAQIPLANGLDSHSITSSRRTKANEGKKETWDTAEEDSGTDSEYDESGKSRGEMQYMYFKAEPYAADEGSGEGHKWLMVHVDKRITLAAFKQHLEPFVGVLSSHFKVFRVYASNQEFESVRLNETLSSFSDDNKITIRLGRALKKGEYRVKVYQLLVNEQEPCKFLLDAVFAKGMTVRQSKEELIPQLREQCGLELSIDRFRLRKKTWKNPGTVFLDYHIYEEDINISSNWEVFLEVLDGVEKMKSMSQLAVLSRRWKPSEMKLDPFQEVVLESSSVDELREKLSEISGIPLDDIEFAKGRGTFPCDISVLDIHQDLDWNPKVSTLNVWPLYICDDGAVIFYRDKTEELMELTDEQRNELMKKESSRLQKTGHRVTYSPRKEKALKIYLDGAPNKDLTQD
Outline: as §1

USP48 = target: T3, USP48 (UniProt Q86UV5)
T3 sequence (whole entry): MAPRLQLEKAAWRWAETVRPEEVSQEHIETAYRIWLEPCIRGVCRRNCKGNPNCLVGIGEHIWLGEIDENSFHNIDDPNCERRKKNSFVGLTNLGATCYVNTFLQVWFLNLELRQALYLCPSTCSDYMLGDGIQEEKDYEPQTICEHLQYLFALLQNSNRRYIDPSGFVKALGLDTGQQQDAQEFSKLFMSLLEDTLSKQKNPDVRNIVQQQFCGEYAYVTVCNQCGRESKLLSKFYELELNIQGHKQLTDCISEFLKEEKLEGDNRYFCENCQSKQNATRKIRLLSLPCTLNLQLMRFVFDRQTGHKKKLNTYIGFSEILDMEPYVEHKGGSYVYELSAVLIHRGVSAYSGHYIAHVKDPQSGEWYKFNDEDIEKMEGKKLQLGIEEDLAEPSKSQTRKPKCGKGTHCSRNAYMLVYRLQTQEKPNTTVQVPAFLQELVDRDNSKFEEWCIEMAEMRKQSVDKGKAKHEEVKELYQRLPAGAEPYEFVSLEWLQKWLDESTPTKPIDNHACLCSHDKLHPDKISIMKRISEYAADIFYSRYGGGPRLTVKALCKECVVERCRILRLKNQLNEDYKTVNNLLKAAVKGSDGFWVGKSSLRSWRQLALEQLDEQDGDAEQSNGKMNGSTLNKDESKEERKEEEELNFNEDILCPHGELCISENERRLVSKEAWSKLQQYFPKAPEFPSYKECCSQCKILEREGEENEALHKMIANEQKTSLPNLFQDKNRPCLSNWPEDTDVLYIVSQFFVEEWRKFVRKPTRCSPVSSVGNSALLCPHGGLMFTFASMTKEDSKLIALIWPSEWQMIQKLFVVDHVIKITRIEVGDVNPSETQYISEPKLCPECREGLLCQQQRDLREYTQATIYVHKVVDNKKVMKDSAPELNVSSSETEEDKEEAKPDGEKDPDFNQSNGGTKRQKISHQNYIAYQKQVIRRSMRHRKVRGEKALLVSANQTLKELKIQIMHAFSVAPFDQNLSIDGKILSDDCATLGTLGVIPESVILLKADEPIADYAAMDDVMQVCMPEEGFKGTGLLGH
Outline: as §1

USP5 = target: T4, USP5 (UniProt P45974)
T4 sequence (whole entry): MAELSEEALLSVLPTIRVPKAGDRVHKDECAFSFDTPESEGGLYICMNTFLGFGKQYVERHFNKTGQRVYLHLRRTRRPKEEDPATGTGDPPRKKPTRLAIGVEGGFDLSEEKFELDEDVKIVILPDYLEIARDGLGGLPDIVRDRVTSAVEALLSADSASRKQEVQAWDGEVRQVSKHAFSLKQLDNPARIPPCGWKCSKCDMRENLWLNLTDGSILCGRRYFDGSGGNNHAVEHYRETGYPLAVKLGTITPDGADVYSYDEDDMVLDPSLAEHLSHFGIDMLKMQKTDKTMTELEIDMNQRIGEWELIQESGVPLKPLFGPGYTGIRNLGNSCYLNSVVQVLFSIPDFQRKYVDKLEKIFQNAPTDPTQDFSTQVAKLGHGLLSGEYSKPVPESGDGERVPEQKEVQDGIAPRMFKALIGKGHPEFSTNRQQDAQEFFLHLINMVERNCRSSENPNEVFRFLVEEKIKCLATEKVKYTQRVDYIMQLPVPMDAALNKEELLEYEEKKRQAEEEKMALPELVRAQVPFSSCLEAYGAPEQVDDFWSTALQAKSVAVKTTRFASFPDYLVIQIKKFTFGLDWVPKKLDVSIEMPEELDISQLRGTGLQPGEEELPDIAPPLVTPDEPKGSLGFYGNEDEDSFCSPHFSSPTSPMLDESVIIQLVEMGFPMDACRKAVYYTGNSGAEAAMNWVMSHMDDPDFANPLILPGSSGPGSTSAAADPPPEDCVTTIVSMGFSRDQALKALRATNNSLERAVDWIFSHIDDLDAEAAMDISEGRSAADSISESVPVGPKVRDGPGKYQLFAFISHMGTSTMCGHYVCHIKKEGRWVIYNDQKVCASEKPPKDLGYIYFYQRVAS
Outline: as §1

USP54 = USP54 (UniProt Q70EL1)
Outline: as §1

USP7 = USP7 (UniProt Q93009)
Outline: as §1

USP8 = target: T5, USP8 (UniProt P40818)
T5 sequence (whole entry): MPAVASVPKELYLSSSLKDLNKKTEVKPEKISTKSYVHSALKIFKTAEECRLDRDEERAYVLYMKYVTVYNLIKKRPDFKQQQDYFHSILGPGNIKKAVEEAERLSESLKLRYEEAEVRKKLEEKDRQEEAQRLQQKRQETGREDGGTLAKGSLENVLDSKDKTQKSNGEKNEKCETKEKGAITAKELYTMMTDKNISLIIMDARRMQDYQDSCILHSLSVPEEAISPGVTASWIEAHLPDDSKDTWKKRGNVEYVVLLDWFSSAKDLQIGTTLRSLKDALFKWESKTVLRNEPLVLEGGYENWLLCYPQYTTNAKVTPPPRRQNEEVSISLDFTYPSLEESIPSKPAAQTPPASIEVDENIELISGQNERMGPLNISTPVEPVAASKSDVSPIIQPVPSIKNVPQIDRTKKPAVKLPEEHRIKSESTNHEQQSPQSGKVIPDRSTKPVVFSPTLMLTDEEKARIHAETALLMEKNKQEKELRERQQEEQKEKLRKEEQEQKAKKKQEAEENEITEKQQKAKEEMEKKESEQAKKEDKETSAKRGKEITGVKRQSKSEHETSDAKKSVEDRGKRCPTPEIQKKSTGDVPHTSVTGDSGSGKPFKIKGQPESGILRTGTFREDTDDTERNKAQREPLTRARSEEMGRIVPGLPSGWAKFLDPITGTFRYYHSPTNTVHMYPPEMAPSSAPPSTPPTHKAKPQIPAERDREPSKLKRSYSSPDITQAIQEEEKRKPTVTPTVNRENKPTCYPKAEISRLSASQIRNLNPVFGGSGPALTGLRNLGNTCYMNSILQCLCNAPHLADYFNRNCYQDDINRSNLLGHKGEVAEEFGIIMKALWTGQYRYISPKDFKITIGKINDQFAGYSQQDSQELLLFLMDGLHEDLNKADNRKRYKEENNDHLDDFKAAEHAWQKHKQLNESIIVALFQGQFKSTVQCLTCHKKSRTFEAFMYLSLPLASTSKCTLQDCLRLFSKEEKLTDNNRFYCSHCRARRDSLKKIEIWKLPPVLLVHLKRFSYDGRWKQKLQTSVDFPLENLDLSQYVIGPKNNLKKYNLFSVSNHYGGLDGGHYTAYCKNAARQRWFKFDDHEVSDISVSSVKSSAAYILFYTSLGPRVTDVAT
Outline: as §1

USP9X = USP9X (UniProt Q93008)
Outline: as §1

UniProt O00487 = target: UniProt O00487
Outline: as §1

Measured: log2 ratio of Biotin-Ahx-Ub-VS probe labelling

USP46, sequence (P62068 whole entry): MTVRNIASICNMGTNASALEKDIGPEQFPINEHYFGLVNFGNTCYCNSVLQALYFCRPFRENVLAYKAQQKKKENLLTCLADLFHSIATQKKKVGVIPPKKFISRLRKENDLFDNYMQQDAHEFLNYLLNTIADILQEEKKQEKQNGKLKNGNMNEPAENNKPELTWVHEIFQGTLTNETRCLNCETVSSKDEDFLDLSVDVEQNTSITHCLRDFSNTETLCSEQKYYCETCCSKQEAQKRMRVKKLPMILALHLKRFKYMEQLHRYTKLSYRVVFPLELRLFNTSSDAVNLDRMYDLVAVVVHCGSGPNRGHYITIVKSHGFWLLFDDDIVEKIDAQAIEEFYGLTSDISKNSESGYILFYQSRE
UniProt O00487, sequence (O00487 whole entry): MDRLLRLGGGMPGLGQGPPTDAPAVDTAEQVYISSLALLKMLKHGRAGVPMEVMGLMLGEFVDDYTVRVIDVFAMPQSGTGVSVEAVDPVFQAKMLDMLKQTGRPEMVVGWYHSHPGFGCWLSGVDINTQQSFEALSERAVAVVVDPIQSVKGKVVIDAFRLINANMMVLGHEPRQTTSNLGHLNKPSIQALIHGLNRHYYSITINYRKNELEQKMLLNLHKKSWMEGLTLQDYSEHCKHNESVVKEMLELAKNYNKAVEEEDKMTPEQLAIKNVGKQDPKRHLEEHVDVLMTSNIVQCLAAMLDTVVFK
USP9X, sequence (Q93008 whole entry): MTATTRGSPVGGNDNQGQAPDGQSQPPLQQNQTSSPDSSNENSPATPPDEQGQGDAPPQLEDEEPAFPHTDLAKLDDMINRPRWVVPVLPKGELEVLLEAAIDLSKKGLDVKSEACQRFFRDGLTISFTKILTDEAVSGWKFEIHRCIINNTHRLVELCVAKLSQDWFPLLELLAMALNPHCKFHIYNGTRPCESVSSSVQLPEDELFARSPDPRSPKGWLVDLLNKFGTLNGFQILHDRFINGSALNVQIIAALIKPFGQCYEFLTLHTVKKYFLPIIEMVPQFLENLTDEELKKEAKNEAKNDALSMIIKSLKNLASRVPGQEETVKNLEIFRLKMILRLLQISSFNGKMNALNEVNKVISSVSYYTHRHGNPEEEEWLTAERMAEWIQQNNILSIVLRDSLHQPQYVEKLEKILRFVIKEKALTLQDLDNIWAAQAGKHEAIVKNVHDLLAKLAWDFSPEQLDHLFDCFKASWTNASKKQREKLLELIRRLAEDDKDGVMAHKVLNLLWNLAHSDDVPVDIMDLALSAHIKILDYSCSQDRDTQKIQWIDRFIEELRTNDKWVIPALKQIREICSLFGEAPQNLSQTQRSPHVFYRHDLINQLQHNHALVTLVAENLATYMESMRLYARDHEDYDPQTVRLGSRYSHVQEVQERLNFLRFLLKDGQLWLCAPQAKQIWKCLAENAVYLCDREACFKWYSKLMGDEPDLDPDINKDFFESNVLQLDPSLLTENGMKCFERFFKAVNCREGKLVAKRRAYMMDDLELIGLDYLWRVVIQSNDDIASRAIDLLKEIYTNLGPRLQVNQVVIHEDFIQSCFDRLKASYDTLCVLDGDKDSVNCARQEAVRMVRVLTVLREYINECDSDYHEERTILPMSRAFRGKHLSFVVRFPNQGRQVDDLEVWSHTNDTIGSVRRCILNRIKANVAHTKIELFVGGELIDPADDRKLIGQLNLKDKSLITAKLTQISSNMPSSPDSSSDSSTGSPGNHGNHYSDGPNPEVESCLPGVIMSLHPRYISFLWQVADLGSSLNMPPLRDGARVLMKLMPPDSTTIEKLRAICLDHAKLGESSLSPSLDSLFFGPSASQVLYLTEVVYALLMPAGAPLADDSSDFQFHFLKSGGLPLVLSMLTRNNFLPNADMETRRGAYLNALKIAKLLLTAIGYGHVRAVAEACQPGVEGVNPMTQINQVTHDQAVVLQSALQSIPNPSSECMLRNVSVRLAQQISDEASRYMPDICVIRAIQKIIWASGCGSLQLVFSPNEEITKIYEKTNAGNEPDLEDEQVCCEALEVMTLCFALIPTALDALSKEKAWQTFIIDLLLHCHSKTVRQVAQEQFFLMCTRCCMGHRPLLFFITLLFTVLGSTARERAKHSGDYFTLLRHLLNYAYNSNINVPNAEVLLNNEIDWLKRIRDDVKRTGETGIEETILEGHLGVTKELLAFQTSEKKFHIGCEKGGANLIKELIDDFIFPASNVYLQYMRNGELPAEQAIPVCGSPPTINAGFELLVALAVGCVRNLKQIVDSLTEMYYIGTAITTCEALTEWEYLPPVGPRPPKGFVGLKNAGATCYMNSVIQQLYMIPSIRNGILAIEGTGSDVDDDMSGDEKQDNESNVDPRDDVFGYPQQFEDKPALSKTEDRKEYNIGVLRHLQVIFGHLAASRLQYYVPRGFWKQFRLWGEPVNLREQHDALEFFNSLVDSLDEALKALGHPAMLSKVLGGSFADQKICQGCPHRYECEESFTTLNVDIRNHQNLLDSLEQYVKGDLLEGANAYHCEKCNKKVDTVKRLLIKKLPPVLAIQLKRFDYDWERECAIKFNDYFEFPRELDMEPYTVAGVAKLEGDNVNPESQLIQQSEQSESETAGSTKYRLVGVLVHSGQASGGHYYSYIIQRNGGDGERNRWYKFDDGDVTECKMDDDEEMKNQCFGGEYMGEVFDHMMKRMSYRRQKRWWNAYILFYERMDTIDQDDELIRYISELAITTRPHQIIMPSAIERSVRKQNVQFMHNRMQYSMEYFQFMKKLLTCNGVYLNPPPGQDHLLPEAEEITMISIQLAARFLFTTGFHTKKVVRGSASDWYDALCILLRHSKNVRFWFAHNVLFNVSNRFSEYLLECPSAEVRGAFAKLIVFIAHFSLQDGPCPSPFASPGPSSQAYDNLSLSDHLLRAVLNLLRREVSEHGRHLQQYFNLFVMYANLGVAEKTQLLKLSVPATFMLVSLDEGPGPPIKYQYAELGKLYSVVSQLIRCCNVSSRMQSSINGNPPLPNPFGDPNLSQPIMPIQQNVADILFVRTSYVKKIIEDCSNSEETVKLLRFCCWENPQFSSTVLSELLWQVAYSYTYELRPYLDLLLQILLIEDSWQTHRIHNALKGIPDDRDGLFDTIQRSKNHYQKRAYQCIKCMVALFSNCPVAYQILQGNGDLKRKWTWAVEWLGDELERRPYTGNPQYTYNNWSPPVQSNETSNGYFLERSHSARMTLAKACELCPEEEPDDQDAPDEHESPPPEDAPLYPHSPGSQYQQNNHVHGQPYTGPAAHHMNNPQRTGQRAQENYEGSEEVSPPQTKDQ
USP54, sequence (Q70EL1 whole entry): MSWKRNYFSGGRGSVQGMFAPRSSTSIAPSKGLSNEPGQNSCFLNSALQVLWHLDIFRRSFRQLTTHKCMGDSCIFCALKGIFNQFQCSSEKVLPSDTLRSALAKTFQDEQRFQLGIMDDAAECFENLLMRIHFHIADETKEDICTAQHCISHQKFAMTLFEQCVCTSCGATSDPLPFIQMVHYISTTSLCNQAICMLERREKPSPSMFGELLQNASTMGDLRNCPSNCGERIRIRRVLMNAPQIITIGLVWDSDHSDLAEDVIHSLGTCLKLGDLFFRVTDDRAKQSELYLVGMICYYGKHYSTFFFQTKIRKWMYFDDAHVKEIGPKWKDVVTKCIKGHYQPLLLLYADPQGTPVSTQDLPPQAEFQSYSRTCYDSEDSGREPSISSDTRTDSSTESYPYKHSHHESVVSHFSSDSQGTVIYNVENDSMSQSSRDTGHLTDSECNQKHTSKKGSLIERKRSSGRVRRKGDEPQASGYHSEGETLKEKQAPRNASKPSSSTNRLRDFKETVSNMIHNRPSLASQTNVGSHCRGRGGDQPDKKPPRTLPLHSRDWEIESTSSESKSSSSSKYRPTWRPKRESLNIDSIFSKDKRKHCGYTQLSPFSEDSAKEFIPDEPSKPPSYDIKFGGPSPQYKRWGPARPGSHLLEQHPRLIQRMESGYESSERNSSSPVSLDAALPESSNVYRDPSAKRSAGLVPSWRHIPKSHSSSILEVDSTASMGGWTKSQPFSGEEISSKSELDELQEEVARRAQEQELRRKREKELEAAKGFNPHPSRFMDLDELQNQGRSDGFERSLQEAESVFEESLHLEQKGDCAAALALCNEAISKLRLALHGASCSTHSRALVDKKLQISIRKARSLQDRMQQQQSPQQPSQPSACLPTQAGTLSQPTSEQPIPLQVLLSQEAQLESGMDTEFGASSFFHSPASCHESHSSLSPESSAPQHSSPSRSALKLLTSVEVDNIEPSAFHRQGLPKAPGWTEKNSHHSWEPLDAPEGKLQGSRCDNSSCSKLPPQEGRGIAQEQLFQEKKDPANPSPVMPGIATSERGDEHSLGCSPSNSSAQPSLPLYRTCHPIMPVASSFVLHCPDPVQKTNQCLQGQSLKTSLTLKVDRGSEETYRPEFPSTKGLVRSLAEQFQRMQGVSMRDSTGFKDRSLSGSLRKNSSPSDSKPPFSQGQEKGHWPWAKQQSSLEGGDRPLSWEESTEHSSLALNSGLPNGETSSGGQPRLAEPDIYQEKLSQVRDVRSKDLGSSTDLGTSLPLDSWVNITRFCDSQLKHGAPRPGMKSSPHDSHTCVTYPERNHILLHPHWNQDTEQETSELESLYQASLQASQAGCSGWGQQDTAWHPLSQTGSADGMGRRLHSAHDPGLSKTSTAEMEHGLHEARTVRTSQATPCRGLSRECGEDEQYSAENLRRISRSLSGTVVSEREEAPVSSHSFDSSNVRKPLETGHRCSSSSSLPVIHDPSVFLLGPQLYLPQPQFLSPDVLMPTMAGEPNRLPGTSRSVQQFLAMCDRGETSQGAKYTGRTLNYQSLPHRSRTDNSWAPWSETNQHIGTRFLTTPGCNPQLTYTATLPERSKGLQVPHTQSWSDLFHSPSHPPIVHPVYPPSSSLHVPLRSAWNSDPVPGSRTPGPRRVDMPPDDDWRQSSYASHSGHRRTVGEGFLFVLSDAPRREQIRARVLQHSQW

O=C(CCl)Nc1cc2c(cc1Cl)OCCO2
active: USP48 -1.05
inactive: USP42 0.233 | USP46 0.0711 | USP47 -0.426 | USP5 0.0658 | USP54 0.291 | USP7 -0.216 | USP8 -0.226 | USP9X -0.246 | UniProt O00487 -0.0671

Cc1conc1C1CN(C(=O)CCl)C1
active: USP7 -1.04
inactive: USP42 0.317 | USP46 -0.643 | USP47 -0.971 | USP48 -0.753 | USP5 -0.555 | USP54 1.02 | USP8 -0.915 | USP9X -0.803 | UniProt O00487 -0.115

O=C(CCl)NCC(=O)N1CCCC1
inactive: USP42 0.103 | USP46 0.0751 | USP47 0.107 | USP48 -0.00296 | USP5 0.205 | USP54 0.812 | USP7 -0.0345 | USP8 -0.434 | USP9X -0.168 | UniProt O00487 -0.0526

O=C(CCl)NC1CCC2(CC1)OCCO2
inactive: USP42 -0.0532 | USP46 -0.121 | USP47 0.154 | USP48 -0.263 | USP5 -0.0178 | USP54 0.457 | USP7 -0.157 | USP8 -0.255 | USP9X -0.361 | UniProt O00487 -0.145
